Laboratory results taken from PubChem BioAssay.
Activity calls are given as the source filed them.

Assays:
[1] = tested on: PRMT1 (protein arginine N-methyltransferase 1); experiment: small molecules binding arginine methyltransferase PRMT1 – biochemical, small-molecule microarray, 635 nm fluorescence, primary screen (AID 1088); conditions: higher = more signal;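 note: binding of Prmt1 protein to compounds spotted on small-molecule microarray slides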
[2] = growth effects on S. cerevisiae YJM789 – YJM789 clinical isolate, OD600, 24 h, basal, primary screen (AID 1089); conditions: higher = more signal, called active from +8 up or from −8 down;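 note: growth of clinical yeast isolate S. cerevisiae YJM 789 seeded 1000 cells per well; test concentration not given here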
[3] = S. pombe growth modifiers, basal conditions – strain 972, OD600, 24 h, no modulator, primary screen (AID 1090);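 note: basal condition with compound alone and no growth modifier present; test concentration not given here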; conditions: S. pombe 972 growth, higher = more signal, called active from +8 up or from −8 down
[4] = budding yeast growth modifiers under rapamycin – strain BY4716, OD600, 96 h, primary screen (AID 1091); note: test concentration not given here; conditions: S. cerevisiae BY4716 + rapamycin, higher = more signal, called active from +8 up or from −8 down
[5] = target: Torsin-1A-interacting protein 2 (Homo sapiens) (UniProt Q8NFQ8); experiment: small molecules binding lysate-expressed LULL1 – cell lysate, human LULL1 lysate, 635/667 nm fluorescence, primary screen (AID 1092); conditions: small-molecule microarray, hLULL1 lysate binding, 635 nm fluorescence; higher = more signal;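 note: probe is lysate of COS7 cells overexpressing human LULL1; score merges per-feature 667 nm fluorescence with signal-to-noise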
Sequence of Torsin-1A-interacting protein 2 (Homo sapiens) (Q8NFQ8 whole entry, looked up): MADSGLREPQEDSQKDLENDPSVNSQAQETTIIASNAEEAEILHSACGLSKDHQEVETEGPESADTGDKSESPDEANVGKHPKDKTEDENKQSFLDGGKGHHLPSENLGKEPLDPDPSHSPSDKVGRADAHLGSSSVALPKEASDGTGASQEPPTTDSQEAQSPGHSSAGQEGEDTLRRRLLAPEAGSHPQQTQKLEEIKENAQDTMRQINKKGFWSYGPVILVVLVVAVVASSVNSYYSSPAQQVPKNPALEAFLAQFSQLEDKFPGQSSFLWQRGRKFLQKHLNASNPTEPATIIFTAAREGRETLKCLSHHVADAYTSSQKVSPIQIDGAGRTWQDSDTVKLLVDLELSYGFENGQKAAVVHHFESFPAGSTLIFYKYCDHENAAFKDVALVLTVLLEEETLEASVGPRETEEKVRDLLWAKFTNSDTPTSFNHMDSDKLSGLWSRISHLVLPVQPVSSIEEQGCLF

[6] = optical density change of DRC41 E. coli – strain DRC41, OD650, 24 h, E. coli filamentation project, primary screen (AID 1093);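 note: MC1000 strain lacking acrAB efflux and sulA so SOS filamentation is blocked; test concentration not given here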; conditions: E. coli DRC41 growth, higher = more signal, called active from +8 up or from −8 down
[7] = probe aLefty2 binding to arrayed compounds – biochemical, biotinylated probe, 635/667 nm fluorescence, primary screen (AID 1094); conditions: small-molecule microarray, higher = more signal;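 note: score merges spot fluorescence near 667 nm with spot signal-to-noise ratio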
[8] = tested on: Noggin (protein binding on small-molecule microarray); experiment: small molecules binding Noggin protein – biochemical, 635/667 nm fluorescence, primary screen (AID 1095); conditions: 635 nm fluorescence, higher = more signal;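 note: score merges 667 nm feature fluorescence with signal to noise over triplicate slides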
[9] = target: Neurogenic locus notch homolog protein 3 (Homo sapiens) (UniProt Q9UM47); experiment: small molecules binding NOTCH3 protein – biochemical, 635/667 nm fluorescence, primary screen (AID 1096); conditions: small-molecule microarray, 635 nm fluorescence, higher = more signal
Sequence of Neurogenic locus notch homolog protein 3 (Homo sapiens) (Q9UM47 whole entry, looked up): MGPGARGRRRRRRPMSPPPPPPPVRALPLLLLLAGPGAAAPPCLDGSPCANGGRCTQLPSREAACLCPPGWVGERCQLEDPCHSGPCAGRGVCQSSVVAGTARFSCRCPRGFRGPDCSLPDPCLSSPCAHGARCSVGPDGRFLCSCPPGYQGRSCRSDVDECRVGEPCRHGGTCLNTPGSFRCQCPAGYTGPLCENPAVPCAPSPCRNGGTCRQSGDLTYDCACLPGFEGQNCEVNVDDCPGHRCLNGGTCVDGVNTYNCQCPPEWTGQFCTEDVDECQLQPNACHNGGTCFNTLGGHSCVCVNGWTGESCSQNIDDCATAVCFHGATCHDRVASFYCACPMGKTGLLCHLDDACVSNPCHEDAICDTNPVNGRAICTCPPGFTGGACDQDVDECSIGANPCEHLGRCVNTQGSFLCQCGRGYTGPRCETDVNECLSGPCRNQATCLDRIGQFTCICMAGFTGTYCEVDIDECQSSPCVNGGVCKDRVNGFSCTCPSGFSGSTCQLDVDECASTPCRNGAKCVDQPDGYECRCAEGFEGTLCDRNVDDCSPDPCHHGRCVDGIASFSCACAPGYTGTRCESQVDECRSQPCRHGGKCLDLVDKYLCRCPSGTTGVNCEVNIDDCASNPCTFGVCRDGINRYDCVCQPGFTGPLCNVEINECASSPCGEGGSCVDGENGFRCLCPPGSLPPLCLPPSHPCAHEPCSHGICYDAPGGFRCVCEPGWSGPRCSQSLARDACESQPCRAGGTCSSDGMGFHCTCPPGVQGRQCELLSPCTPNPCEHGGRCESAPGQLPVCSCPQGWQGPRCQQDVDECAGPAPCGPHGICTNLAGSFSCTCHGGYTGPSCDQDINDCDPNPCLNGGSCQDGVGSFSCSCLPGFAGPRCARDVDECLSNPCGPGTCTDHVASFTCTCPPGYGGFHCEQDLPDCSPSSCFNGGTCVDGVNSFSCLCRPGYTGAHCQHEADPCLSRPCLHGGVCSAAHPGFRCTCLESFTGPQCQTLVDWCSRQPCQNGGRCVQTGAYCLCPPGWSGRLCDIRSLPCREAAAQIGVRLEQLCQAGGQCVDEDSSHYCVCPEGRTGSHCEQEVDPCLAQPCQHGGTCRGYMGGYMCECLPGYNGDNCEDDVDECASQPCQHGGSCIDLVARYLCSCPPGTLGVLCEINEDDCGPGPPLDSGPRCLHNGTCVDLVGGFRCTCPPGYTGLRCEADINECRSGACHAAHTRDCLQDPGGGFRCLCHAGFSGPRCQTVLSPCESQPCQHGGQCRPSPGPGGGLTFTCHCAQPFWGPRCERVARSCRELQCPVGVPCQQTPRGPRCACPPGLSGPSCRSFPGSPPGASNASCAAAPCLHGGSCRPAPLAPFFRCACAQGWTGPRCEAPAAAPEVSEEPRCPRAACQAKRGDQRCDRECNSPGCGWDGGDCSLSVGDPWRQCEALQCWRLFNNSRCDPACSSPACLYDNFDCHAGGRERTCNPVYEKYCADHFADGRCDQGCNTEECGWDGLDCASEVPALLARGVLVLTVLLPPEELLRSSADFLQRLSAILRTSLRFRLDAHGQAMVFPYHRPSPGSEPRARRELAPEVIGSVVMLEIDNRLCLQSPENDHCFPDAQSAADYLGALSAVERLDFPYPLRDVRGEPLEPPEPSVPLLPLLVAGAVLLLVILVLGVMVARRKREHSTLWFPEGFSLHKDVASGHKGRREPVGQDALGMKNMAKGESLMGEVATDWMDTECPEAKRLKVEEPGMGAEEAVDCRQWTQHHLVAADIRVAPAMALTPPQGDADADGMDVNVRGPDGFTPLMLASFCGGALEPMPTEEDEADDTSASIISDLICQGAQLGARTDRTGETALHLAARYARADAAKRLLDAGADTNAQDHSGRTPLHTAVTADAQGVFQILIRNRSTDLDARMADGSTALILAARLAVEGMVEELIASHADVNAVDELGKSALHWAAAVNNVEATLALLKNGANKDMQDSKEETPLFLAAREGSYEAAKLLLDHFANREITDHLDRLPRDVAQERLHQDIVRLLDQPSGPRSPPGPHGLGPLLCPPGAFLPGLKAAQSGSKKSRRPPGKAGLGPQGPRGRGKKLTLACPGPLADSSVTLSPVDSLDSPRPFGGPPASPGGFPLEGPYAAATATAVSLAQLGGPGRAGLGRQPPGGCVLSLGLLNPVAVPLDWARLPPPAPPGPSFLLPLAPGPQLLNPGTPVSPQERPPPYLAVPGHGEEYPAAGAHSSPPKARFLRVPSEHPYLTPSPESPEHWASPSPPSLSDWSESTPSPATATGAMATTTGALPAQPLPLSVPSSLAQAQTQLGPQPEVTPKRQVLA

[10] = probe aEGFR binding to arrayed compounds – biochemical, biotinylated probe, 635/667 nm fluorescence, primary screen (AID 1097); conditions: small-molecule microarray, higher = more signal;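 note: probe is a biotinylated anti-EGFR antibody binding compounds printed on slides; score combines fluorescence near 667 nm and signal to noise of each spot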
[11] = tested on: Plasmodium falciparum Sir2 (PF13_0152, Sir2A); experiment: Plasmodium falciparum Sir2A binding compounds – biochemical, small-molecule microarray, 635 nm fluorescence, primary screen (AID 1098); conditions: fluorescence 635 nm, higher = more signal;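 note: score merges spot fluorescence intensity with its signal-to-noise ratio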
[12] = probe aDKK1 binding to arrayed compounds – biochemical, biotinylated probe, 635/667 nm fluorescence, primary screen (AID 1099); conditions: small-molecule microarray, higher = more signal;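 note: score merges 667nm spot fluorescence with signal to noise across triplicate slides; reference of the scale not given here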
[13] = probe aCHRDL2 binding to arrayed compounds – biochemical, biotinylated probe, 635/667 nm fluorescence, primary screen (AID 1100); conditions: small-molecule microarray, higher = more signal
[14] = change in splice reporter luminescence, either direction, cell-based, HEK293, spliceosome inhibition project, primary screen (AID 1101); conditions: HEK293 splicing luciferase reporter, 24 h, higher = more signal, called active from +8 up or from −8 down;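 note: HEK293 cells carrying a splicing-competent luciferase reporter gene; test concentration not given here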
[15] = target: Fibroblast growth factor 10 (Homo sapiens) (UniProt O15520); experiment: compounds binding fibroblast growth factor 10 – biochemical, small-molecule microarray, 635 nm fluorescence, primary screen (AID 1102); conditions: FGF10 binding, fluorescence 635 nm, higher = more signal
Sequence of Fibroblast growth factor 10 (Homo sapiens) (O15520 whole entry, looked up): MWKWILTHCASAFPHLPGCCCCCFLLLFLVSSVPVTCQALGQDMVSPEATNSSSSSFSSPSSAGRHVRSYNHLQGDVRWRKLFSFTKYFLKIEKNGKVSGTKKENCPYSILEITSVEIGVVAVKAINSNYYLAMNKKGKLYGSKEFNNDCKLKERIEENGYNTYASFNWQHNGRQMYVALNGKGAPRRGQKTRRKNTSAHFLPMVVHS

[16] = tested on: glycogen synthase kinase-3 (GSK3A per assay name; protocol says GSK3B); experiment: compounds binding glycogen synthase kinase-3 – biochemical, small-molecule microarray, 635 nm fluorescence, GSK3A, primary screen (AID 1103); conditions: fluorescence 635 nm, higher = more signal; note: the record names both GSK3A and GSK3B
[17] = target: Epidermal growth factor receptor (Homo sapiens) (UniProt P00533); experiment: compounds binding epidermal growth factor receptor – biochemical, small-molecule microarray, 635 nm fluorescence, primary screen (AID 1104); conditions: EGFR binding, higher = more signal;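 note: score merges 667 nm emission intensity with spot signal to noise over triplicate slides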
Sequence of Epidermal growth factor receptor (Homo sapiens) (P00533 whole entry, looked up): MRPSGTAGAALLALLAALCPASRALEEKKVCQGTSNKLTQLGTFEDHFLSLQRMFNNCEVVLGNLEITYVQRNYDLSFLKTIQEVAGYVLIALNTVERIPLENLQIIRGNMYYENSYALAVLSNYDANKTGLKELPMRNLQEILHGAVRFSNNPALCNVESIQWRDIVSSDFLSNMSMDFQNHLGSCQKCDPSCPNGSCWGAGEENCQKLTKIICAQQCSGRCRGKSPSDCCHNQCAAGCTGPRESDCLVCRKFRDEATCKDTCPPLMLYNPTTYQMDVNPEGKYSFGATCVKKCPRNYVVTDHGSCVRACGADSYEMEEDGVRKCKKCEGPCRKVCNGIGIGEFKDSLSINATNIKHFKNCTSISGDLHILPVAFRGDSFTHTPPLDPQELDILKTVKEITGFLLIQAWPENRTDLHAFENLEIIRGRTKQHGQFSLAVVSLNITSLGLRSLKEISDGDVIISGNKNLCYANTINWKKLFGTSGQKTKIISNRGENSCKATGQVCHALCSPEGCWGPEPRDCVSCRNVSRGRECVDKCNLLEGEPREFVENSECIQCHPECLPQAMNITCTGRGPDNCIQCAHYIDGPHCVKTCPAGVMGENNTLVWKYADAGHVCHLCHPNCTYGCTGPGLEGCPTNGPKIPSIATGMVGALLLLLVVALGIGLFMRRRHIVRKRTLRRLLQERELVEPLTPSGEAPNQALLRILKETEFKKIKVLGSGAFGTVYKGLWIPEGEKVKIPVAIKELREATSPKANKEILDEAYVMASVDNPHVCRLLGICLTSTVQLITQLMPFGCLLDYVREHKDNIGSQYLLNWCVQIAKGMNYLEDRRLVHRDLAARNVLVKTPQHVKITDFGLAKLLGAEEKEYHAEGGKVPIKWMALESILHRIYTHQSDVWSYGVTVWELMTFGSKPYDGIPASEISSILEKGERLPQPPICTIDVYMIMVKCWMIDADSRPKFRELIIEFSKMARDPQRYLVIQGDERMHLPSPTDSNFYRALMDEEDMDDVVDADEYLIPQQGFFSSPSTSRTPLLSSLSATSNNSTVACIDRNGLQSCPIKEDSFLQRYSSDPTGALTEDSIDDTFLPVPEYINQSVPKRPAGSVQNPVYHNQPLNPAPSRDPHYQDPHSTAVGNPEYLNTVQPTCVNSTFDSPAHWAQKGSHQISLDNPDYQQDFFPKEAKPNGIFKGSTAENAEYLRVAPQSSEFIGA

[18] = target: Follistatin-related protein 3 (Homo sapiens) (UniProt O95633); experiment: compounds binding follistatin-related protein 3 – biochemical, small-molecule microarray, 635 nm fluorescence, primary screen (AID 1105); conditions: FSTL3 binding, higher = more signal;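 note: score merges emission near 667 nm and signal to noise per printed spot across three slides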
Sequence of Follistatin-related protein 3 (Homo sapiens) (O95633 whole entry, looked up): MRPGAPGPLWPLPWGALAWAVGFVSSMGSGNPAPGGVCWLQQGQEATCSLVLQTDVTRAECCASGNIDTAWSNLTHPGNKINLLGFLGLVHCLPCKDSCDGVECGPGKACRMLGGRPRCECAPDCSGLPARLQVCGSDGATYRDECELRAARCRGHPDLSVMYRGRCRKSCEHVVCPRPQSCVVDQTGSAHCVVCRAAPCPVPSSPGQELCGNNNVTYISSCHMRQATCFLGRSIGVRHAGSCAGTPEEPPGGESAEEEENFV

[19] = target: Dickkopf-related protein 1 (Homo sapiens) (UniProt O94907); experiment: small molecules binding DKK1 protein – biochemical, small-molecule microarray, 635 nm fluorescence scan, primary screen (AID 1106); conditions: higher = more signal;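 note: score merges emission near 667 nm with signal to noise over three replicate slides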
Sequence of Dickkopf-related protein 1 (Homo sapiens) (O94907 whole entry, looked up): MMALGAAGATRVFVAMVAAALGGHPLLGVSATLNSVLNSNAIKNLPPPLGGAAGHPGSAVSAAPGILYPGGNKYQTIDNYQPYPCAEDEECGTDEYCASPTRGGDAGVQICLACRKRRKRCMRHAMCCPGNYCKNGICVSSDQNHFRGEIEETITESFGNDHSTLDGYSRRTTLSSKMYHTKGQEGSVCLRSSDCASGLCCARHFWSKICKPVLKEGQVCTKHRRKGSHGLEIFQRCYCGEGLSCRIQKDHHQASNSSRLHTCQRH

[20] = tested on: Inhibin beta A chain (activin A); experiment: small molecules binding activin A – biochemical, small-molecule microarray, 635 nm fluorescence scan, primary screen (AID 1107); conditions: INHBA, higher = more signal;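 note: mouse activin A protein probed at 4.33 µg/mL on printed slides; score merges bound-protein fluorescence near 667 nm with spot signal-to-noise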

| SMILES | composite z-score [1] | z-score [2] | z-score [3] | z-score [4] | composite z-score [5] | z-score [6] | composite z-score [7] | composite z-score [8] | composite z-score [9] | composite z-score [10] | composite z-score [11] | composite z-score [12] | composite z-score [13] | z-score [14] | composite z-score [15] | composite z-score [16] | composite z-score [17] | composite z-score [18] | composite z-score [19] | composite z-score [20] |
| --- | --- | --- | --- | --- | --- | --- | --- | --- | --- | --- | --- | --- | --- | --- | --- | --- | --- | --- | --- | --- |
| COc1cc(CO)cc(I)c1O[C@H]1C=C(C(=O)NCCO)C[C@@H](N(C(=O)c2cc3ccccc3oc2=O)C2CCCCCC2)[C@@H]1O | -0.446 | -0.13 (inactive) | -1.59 (inactive) | -1.26 (inactive) | -0.188 | 1.86 (inactive) | -0.198 | 0.437 | 0.383 | -0.207 | 1.09 | -0.28 | -0.302 | -1.33 (inactive) | 0.968 | -0.314 | 0.338 | 0.348 | 0.306 | -0.0101 |
| CC(C)[Si](C#CCCCC#N)(Oc1ccccc1Br)C(C)C | 0.987 | 1.13 (inactive) | -1.09 (inactive) | -1.96 (inactive) | 0.86 | -0.146 (inactive) | -0.203 | 0.506 | 0.653 | -0.0389 | 0.436 | -0.288 | -0.536 | -0.542 (inactive) | 0.361 | 0.693 | 0.216 | 0.58 | -0.108 | 0.32 |
| O=C1C2C=CC(C(O)COCc3ccccc3)N(Nc3ccc([N+](=O)[O-])cc3)C2C(=O)N1c1ccccc1 (stereo not given) | 1.46 | -0.464 (inactive) | 1.12 (inactive) | 2.16 (inactive) | 2.83 | 0.547 (inactive) | 0.168 | 0.661 | 1.09 | -0.0072 | 1.06 | 0.735 | 0.889 | -1.44 (inactive) | 1.05 | 1.32 | 0.42 | 1.22 | 0.111 | 0.976 |
| C#CCN(C/C=C/c1ccccc1)[C@H](CO)c1ccccc1 | -0.019 | -3.99 (inactive) | -21.4 (active) | -1.64 (inactive) | 0.0638 | 0.408 (inactive) | -0.319 | 1.12 | 0.39 | -0.215 | -0.222 | -0.583 | -0.506 | 0.985 (inactive) | 0.0797 | 0.0831 | -0.0239 | 0.598 | 0.358 | -0.283 |
| O=C1NC(=O)C2C1C=CC(C(O)c1ccc(I)cc1)N2Nc1ccc(Cl)cc1Cl (stereo not given) | 0.265 | -9.39 (active) | -5.52 (inactive) | -0.806 (inactive) | 2.64 | -1.3 (inactive) | 0.162 | -0.0422 | 0.925 | -0.0953 | 1.03 | 0.418 | 1.08 | -1.09 (inactive) | 0.41 | 0.782 | -0.079 | 0.425 | -0.235 | 0.871 |
| COc1ccc([Si](C)(C)[C@H]2[C@H](CCO)O[C@@]3(C(=O)N(Cc4ccccc4)c4ccc(N5CCCCC5=O)cc43)[C@@H]2C)cc1 | 1.56 | 0.296 (inactive) | -0.158 (inactive) | 1.97 (inactive) | 1.9 | 0.587 (inactive) | -0.17 | 1.23 | 0.932 | -0.123 | 1.06 | -0.0725 | 0.104 | -2.11 (inactive) | 0.884 | 0.737 | 0.199 | 0.579 | -0.0075 | 0.301 |
| CCC(CC)C(O)C1C=CC2C(=O)N(c3ccccc3)C(=O)C2N1Nc1ccccc1 (stereo not given) | 1.49 | 0.296 (inactive) | -0.914 (inactive) | 0.204 (inactive) | 3.53 | 0.272 (inactive) | 0.503 | 0.403 | 1.07 | 0.228 | 1.52 | 1.29 | 1.15 | -0.326 (inactive) | 0.988 | 1.21 | 0.452 | 1.38 | 0.0269 | 0.555 |
| CCCCN1CC=CC23O[C@@H]4/C=C\CCCOC(=O)C4[C@H]2C(=O)N(CCCCCO)[C@@H]3C1=O (stereo not given in full) | -1.13 | -0.669 (inactive) | -0.392 (inactive) | -0.8 (inactive) | -0.42 | -0.769 (inactive) | -0.188 | -1.16 | -1.02 | -0.324 | 1.29 | -0.37 | -0.167 | 1.08 (inactive) | -0.552 | -1.34 | -1.13 | -1.08 | -0.443 | 0.653 |
| C=CC[C@@]1(C(=O)N2CCCCC2)N=C(c2ccc(OCCCO)cc2)O[C@@H]1c1ccccc1N=[N+]=[N-] | 1.54 | -0.989 (inactive) | -0.577 (inactive) | 1.13 (inactive) | 3.23 | 1.07 (inactive) | 0.286 | 0.564 | 1.13 | 0.14 | 0.763 | 1.19 | 1.07 | -0.212 (inactive) | 0.925 | 0.742 | 0.249 | 0.657 | -0.0197 | 1.03 |
| CN(C)CCCCCCNC(=O)[C@@H]1C[C@@H]2C(=O)N3CCC[C@H]3C(=O)N2[C@@H]1c1ccc(O)cc1 | 1.53 | -3.92 (inactive) | -0.974 (inactive) | -0.982 (inactive) | 2.51 | 0.434 (inactive) | 0.312 | 1.5 | 1.05 | 0.28 | 0.609 | 0.381 | 0.234 | -1.51 (inactive) | 1.1 | 1.34 | 0.842 | 1.48 | 1.69 | 0.254 |
